The entries come from a sample that favours hits as a whole.
Dicer inh = human Dicer pre-microRNA cleavage inhibition. AID 1347074. hit rate 6% among 47,000. cat-ELCCA pre-miR-21 Dicer processing, chemiluminescence; hits give high values. Q9UPY3. z-score at 25 µM; in the data active = z-score above about 3, passing the limit was not always enough;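 also: plate controls were vehicle for no effect and no enzyme for full effect; higher signal means more uncleaved substrate so more Dicer inhibition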
* marks the source's active call; other numbers are inactive results.

SMILES	Dicer inh
Cc1onc(-c2ccccc2)c1C(=O)NC1CCSC1=O (centres undefined)	-0.7
CN(C)c1ccc(/C=C(\C#N)S(=O)(=O)c2cccs2)cc1	2.1
CS(=O)(=NC(=S)NC(=O)Oc1ccccc1)c1ccccc1 (centres undefined)	1.7
COc1ccc(S(=O)(=O)Nc2ccc3oc(=O)sc3c2)cc1OC	3.4*
CCn1c(SCC(=O)c2ccccc2)nc2sc3c(c2c1=O)CC(C)(C)OC3	-0.17
Cn1cc(Cl)c(C(=O)Nc2ccc(F)cc2F)n1	-0.87
COc1ccc(-c2nnc(SCc3ccccc3Cl)o2)cc1	-0.69
CC(=O)c1ccccc1C(=O)c1ccc(Cl)cc1	59*
COCCCNC(=S)N/N=C/c1ccc(O)cc1	-0.81
CC(=O)C(Sc1ccc(Cl)cc1)C(C)=O	-0.13
Nc1nc(-c2ccc(Cl)cc2)nn1S(=O)(=O)c1ccccc1	1.8
CC1(C)NC(=O)N(CC(O)COc2cccc(Cl)c2)C1=O (centres undefined)	3
Cc1nnc2n1NC(c1ccc(Cl)cc1)C(C(=O)Nc1ccc(Br)cc1F)S2 (centres undefined)	0.21
Cc1ccc(C(C)C)c(OCC(O)Cn2cnc3ccccc32)c1 (centres undefined)	0.02
O=C(C1c2ccccc2Oc2ccccc21)N1CCCC1	4*
Cc1cc(C)c2c(n1)sc1c(=O)n(-c3cccc(Cl)c3)c(=O)[nH]c12	-0.04
Fc1ccccc1CN1CCN(C2CCCC2)CC1	5.3*
CCN(CC)C(=O)Cn1cc(C(=O)c2cccs2)c2ccccc21	1
Cc1c2n(c3ccccc13)CC/C2=N/OC(=O)Nc1ccc(Cl)cc1Cl	1.9
CC1C=CCC2C(=O)N(c3ccc(C(=O)O)cc3)C(=O)C12 (centres undefined)	-1.1
O=C(O)/C=C/c1ccc(O)c(O)c1	0.75
COc1ccccc1OCCn1cc(C(=O)C(C)(C)C)c2ccccc21	0.89
COc1ccc(NC(=O)c2cccc3c2-c2ccc(I)cc2C3)cc1	-0.13
Oc1ccc(Cl)cc1-c1ccnc2cc(-c3ccccc3)nn12	9.3*
O=C(CC(C(=O)O)C1CCCO1)NC1CCCCC1 (centres undefined)	-0.13
SMILES	Dicer inh
COCCNC(=O)c1cc2nc3c(c(C(F)(F)F)n2n1)CCc1ccccc1-3	3.2*
Brc1cc(-c2ccccc2)ccc1OCc1cn2cccnc2n1	-0.28
O=c1/c(=C\c2ccc3c(c2)OCO3)sc2n1C(c1cccs1)C1=C(N=2)c2ccccc2CC1 (centres undefined)	10
CC(C)N(Cc1ccccc1)C(=O)c1ccccc1C(=O)O	-1.1
CCCCSC1=C(C#N)C(c2ccccc2Cl)CC(=O)N1 (centres undefined)	-0.1
OCCNc1ncnc2c1sc1nc(-c3ccccc3)c3c(c12)CCCC3	0.3
CCOC(=O)NC(Nc1ccccc1)(C(=O)OCC)C(F)(F)F (centres undefined)	1.1
O=C1Nc2ccc(S(=O)(=O)Nc3ccccc3O)c3cccc1c23	8*
CCN(CC)CCCC(C)Nc1nc(C)nc2cc(Cl)ccc12 (centres undefined)	-0.22
Cc1onc(-c2c(Cl)cccc2Cl)c1NC(=O)OCc1c(F)cccc1Cl	4*
CC[C@H](C)[C@H](NC(=O)OCC1c2ccccc2-c2ccccc21)C(=O)O	0.52
COc1ccc(-c2c(N)n[nH]c2C)cc1OC	4.9*
CCc1cc(-c2[nH]ncc2-c2ccc(OC)cc2)c(O)cc1O	0.83
Cc1c(S(=O)(=O)N2CCN(C3c4ccccc4-c4ccccc43)CC2)cnn1-c1ccccc1	-2.2
O=C(O)CNS(=O)(=O)c1ccc2[nH]c(=O)[nH]c2c1	0.48
COc1nc(NCC(C)C)nc(Oc2ccc(=O)[nH]n2)n1	-0.42
c1ccc2c(c1)nc(NCc1ccncc1)n2CCN1CCOCC1	2.5
Cn1cnc2c1c(=O)n(CCNCCO)c(=O)n2C	1.4
Cc1ccccc1Cn1c(-c2cncs2)nc2ccccc21	0.83
Clc1ccccc1CSc1nnnn1-c1ccccc1	0.72
COC(=O)C1=NNC2C(=O)N(c3ccccc3C)C(=O)C12 (centres undefined)	0.95
O=C1CSC(=O)N1c1ccc(C(F)(F)F)cc1	3.9*
Cn1c(=O)c2c(nc(SCc3cc4c(cc3Cl)OCO4)n2C)n(C)c1=O	0.59
CCc1cccc(CC)c1NC(=S)NN	3.1*
O=C1C2C(c3ccccc3)OC3(C(=O)c4ccccc4C3=O)C2C(=O)N1c1ccccc1 (centres undefined)	0.05
SMILES	Dicer inh
COc1cc(C2c3c(oc4ccc(F)cc4c3=O)C(=O)N2CC2CCCO2)ccc1O (centres undefined)	0.45
O=C(CSc1nnnn1-c1ccccc1)c1ccccc1	0.17
CNc1nsc(C(=O)c2ccc(C)cc2)c1N	2.1
CSC1=C(C(=O)c2ccccc2)CC(CC(=O)O)C(=O)N1c1ccccc1 (centres undefined)	-0.86
O=C1OC(c2ccc(Cl)cc2)c2ccccc21 (centres undefined)	1.1
CCN(CC)c1ncc2c(SCC(N)=O)nc(SCC(N)=O)nc2n1	0.41
Cc1ccc(NS(=O)(=O)c2cccs2)cc1	0.16
